High-throughput results deposited in PubChem BioAssay by several laboratories.
SKKanGAS inh: S. pyogenes SKKanGAS growth inhibitors in kanamycin, primary screen, streptokinase expression inhibitor project, SKKanGAS strain, BacTiter-Glo luminescence; AID 1662, 2009; 6 h; 300,000 compounds, 1.3% hits; inhibition, % at 7.5 µM;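 active means mean replicate score, as percent of positive control median, at least 50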;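 further: strain carries kanamycin resistance gene driven by streptokinase promoter and grows in 40 µg/ml kanamycin; loss of luminescence reflects streptokinase promoter inhibition or plain growth inhibition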
tim10-1 inh: growth inhibitors of tim10-1 mutant yeast, primary screen, luminescence, uHTS | S. cerevisiae tim10-1 ts strain growth, BacTiter-Glo, 24 h | inhibition, % at 20 µM | 330,000 compounds, 2.2% hits | AID 463190, 2010;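 active means inhibition of at least 40%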;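 further: mutant grown at 25 °C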
NALP3 yeast inh: NALP3 inflammasome inhibitors in reconstituted yeast, primary screen, luminescence, uHTS. inhibition, % at 10 µM. 330,000 compounds, 0.39% hits. Yeast reconstituted NLRP3/ASC/caspase-1, beta-gal luminescence, 24 h;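 active means inhibition of 50% or more; inactive means inhibition below 50%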
PfHsp90 yeast 2: growth inhibition of PfHsp90-expressing yeast, primary screen, antimalarial PfHsp90 inhibitor project, S. cerevisiae, BacTiter-Glo luminescence, single point, set 2; AID 504621, 2011; inhibition, % at 9.4 µM; BacTiter-Glo ATP, 48 h; yeast lacking PDR1 and PDR3 efflux regulators; 310,000 compounds, 0.32% hits;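 active means every replicate shows inhibition above about 80%, whatever the replicate mean, limit read from the data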
TIM10 inh: growth inhibitors of isogenic TIM10 control yeast, primary screen, counter-screen for tim10-1 yeast inhibitor project, luminescence, uHTS | 330,000 compounds, 1.4% hits | inhibition, % at 10 µM | S. cerevisiae TIM10 strain growth, BacTiter-Glo luminescence, 24 h;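 active means inhibition of 40% or more at the single tested concentration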;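 further: wild-type TIM10 isogenic control strain grown at permissive 25 °C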
tim23-1 inh: growth inhibitors of tim23-1 mutant yeast, primary screen, luminescence, uHTS | S. cerevisiae tim23-1 growth, BacTiter-Glo luminescence, 24 h | inhibition, % at 20 µM | 330,000 compounds, 1.3% hits | AID 463212, 2010;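 active means growth inhibition of the mutant yeast at or above 50%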;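 further: temperature-sensitive mutant grown at 25 °C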
NALP3 yeast conf: NALP3 inhibitors retested in yeast, confirmation, luminescence, single concentration; shares compounds with NALP3 yeast inh; yeast expressing human NALP3; inhibition, % at 10 µM; 1,300 compounds, 81% hits; in the data active means inhibition above about 48%
Casp1-ASC yeast: CASP1-PYCARD signaling inhibition in yeast, confirmatory test, counterassay for NLRP3 inhibitor program, one-dose. shares compounds with NALP3 yeast inh. AID 488784, 2010. yeast expressing Caspase-1-ASC, luminescence counter screen. 1,000 compounds, 66% hits. inhibition, % at 10 µM
NALP3 retest: NALP3 inhibitors in yeast, repeat test, confirmation, luminescence, single concentration, retest | shares compounds with NALP3 yeast inh | AID 488794, 2010 | 1,000 compounds, 53% hits | yeast expressing human NALP3, luminescence read-out | inhibition, % at 10 µM
Numbers stand for hits; n = inactive; x = not tested or not shown. The list is not random: actives were taken first. Their share in the collection is about 4.6%. Unless noted, no stated cut-off is given here; in the data, active means inhibition above about 50%; inactive means the rest.

SMILES	SKKanGAS inh	tim10-1 inh	NALP3 yeast inh	PfHsp90 yeast 2	TIM10 inh	tim23-1 inh	NALP3 yeast conf	Casp1-ASC yeast	NALP3 retest
C[C@]12CCC(=O)C[C@H]1CC[C@@H]1[C@@H]2CC[C@]2(C)C(=O)CC[C@@H]12	x	n	66	n	n	n	70	61	n
CC1CCN(c2cc(Br)c([N+](=O)[O-])cc2F)CC1	n	n	68	n	n	n	73	77	58
CC(=O)O[C@H]1CC[C@@]2(C)C(=CC(=O)C3C2CC[C@@]2(C)C3C[C@H](OC(C)=O)[C@@H]2OC(C)=O)C1 (stereo not given in full)	x	n	n	n	n	n	x	x	x
CCN(CCNc1ccc([N+](=O)[O-])c2cccnc12)S(=O)(=O)c1ccc(Cl)cc1	n	n	50	n	n	n	65	n	n
N#CC(C#N)=Cc1ccc(-c2ccccc2)o1	n	n	73	x	n	n	74	x	x
BrCC1C[n+]2c(SCc3ccccc3)nc3sc4c(c3c2O1)CCCC4 (stereo not given)	n	n	n	n	n	n	x	x	x
CCN(CCNc1ccc([N+](=O)[O-])c2cccnc12)S(=O)(=O)c1ccccc1	n	n	n	n	n	n	x	x	x
CC(=O)N1CCN(CCN=Cc2c(O)n(-c3ccc(C)cc3)c(=S)[nH]c2=O)CC1	n	n	n	n	n	n	x	x	x
C[C@]12CCC3C(CC[C@H]4C[C@H](N)CC[C@]34C)C1CC[C@H]2O (stereo not given in full)	n	n	n	n	n	n	x	x	x
O=[N+]([O-])c1cc(F)c(N2CCCC2)cc1Br	n	n	67	n	n	n	82	80	64
COc1ccc(C(=O)C(Cc2ccccc2)N(C)C)cc1 (stereo not given)	n	n	56	n	n	n	72	n	n
C=C1[C@H]2CC[C@H]3[C@]4(C)C[C@H](O[C@@H]5OC(CO)[C@@H](OSOOO)[C@H](OS(=O)(=O)O)[C@H]5OC(=O)CC(C)C)C[C@@H](C(=O)O)[C@H]4CC[C@]3(C2)[C@H]1O (stereo not given in full)	x	n	n	n	n	n	x	x	x
CC(N)C(=O)OC(C)(C)Cc1ccc(Cl)cc1 (stereo not given)	x	n	69	n	n	n	56	n	56
C[C@]12CC[C@H](O)CC1=CC[C@@H]1[C@@H]2CC[C@@]2(C)[C@H]1CC[C@]2(C)O	n	n	59	x	n	n	67	59	n
COc1ccc(CNCCc2c(C)[nH]c3ccc(OC(F)(F)F)cc23)c(OC)c1	n	n	n	n	n	n	x	x	x
Cc1cc(OCC(=O)NCc2ccc(S(N)(=O)=O)cc2)c2c3c(c(=O)oc2c1)CCC3	n	n	n	n	n	n	x	x	x
CCN1CCC(NCC2CCCCC2)CC1	n	n	n	n	n	n	x	x	x
CC12CCC(=O)C=C1CC(O)C1C2CCC2(C)C1CCC2(C)O (stereo not given)	x	x	x	n	x	x	x	x	x
Cc1cc(N(CCCl)CCCl)ccc1/C=N/N=C(\N)c1cnccn1	n	n	n	n	n	n	x	x	x
CC(C)[C@H]1CC2C3CC=C4C[C@@H](O)CC[C@]4(C)C3CC[C@]2(C)[C@H]1O (stereo not given in full)	x	n	53	x	n	n	56	x	x
C[C@]12C[C@H](O)[C@@H](O)CC1=CCC1C2CC[C@@]2(C)C1CC[C@@H]2O (stereo not given in full)	x	n	55	n	n	n	66	x	x
CC(=O)O[C@H]1CC[C@@]2(C)C(=CC[C@@H]3[C@@H]2CC[C@]2(C)C(=O)CC[C@@H]32)C1	x	n	58	n	n	n	59	59	n
O=[N+]([O-])c1ccc(N2CCCCCC2)c2ncccc12	n	n	54	x	n	n	56	53	52
CN(C)C(Cc1ccc(C#N)cc1)C(=O)c1ccccc1 (stereo not given)	n	n	n	n	n	n	x	x	x
Nc1c2c(nc3sc4c(c13)CCCCC4)CCCC2	n	n	63	n	n	n	79	n	n
SMILES	SKKanGAS inh	tim10-1 inh	NALP3 yeast inh	PfHsp90 yeast 2	TIM10 inh	tim23-1 inh	NALP3 yeast conf	Casp1-ASC yeast	NALP3 retest
C[C@H](O)[C@H]1CC[C@H]2[C@@H]3CCC4=CC(=O)CC[C@]4(C)[C@H]3CC[C@]12C	n	n	52	n	n	n	73	n	n
C[C@]12CCC3C(CC[C@H]4CC(=O)CC[C@]34C)C1CCC2=O (stereo not given in full)	x	n	61	n	n	n	56	x	x
CC12C=CC(=O)CC1CCC1C2CCC2(C)C(O)C(O)CC12 (stereo not given)	x	x	x	n	x	x	x	x	x
C[C@]12CC[C@@H](O)CC1=CCC1C2CC[C@]2(C)C(=O)[C@H](F)CC12 (stereo not given in full)	x	n	n	n	n	n	x	x	x
NC(Cc1ccccc1)c1nn[nH]n1 (stereo not given)	x	x	x	n	x	x	x	x	x
Cc1c(-c2cccc(Cl)c2)nc2ccccc2c1C(=O)N1CCC2(CC1)OCCO2	n	n	77	n	n	n	n	n	n
Cc1ncc2n1-c1ccc(Cl)cc1C(c1ccccc1F)=NC2	x	n	n	x	n	n	x	x	x
COc1cc(/C=N/NP(=S)(c2ccccc2)c2ccccc2)ccc1O	n	n	n	n	n	n	x	x	x
O=P(Oc1ccccc1)(Oc1ccccc1)c1ccccc1	n	n	n	n	n	n	x	x	x
Oc1ccc(/C=N/NP(=S)(c2ccccc2)c2ccccc2)cc1	n	n	56	n	n	n	74	65	57
CC(C)c1ccc(C2NCc3ccccc3-n3cccc32)cc1 (stereo not given)	n	n	64	n	n	n	n	60	58
CN(C)C(Cc1ccccc1)C(=O)c1ccc(-c2ccccc2)cc1 (stereo not given)	n	n	56	n	n	n	67	55	62
CCCCCCCCCCCCCCCC[N+](C)(C)C	103	n	60	109	n	n	53	55	59
COc1ccc(-n2c(O)c(C=NCCN3CCN(C(C)=O)CC3)c(=O)[nH]c2=S)cc1	n	n	53	n	n	n	67	n	n
